# In the library only some 13% were active in any assay of this set; here they are far more common.
# Cycloheximide cs – counter-screen for Shiga toxin inhibitors: cycloheximide protein synthesis inhibition. cell reporter, cycloheximide protein synthesis inhibition counterscreen. max response, %. 300,000 compounds, 12% hits; in the data active means max response mostly above about 13%, no sharp cut-off; inactive means mostly below about 14%; further: read at 38.3 µM for the half of the compounds with a filed dose
# FMDV inh – blocks foot and mouth disease virus; AID 1159524; 410,000 compounds, 1.2% hits; FMDV antiviral cell-based qHTS; Potency, µM (top dose mostly 57.9 µM), hits mostly inhibitors; calls by dose curve; tested in HEK293T cells; further: read-out not given here; nearly all actives have a fitted effect of over 45% in size
# Shiga toxin inh – inhibitors of Shiga toxin in Vero cells. 290,000 compounds, 9.2% hits. Vero cells, Shiga toxin protein synthesis inhibition reporter. inhibition, % at 38.7 µM. AID 2315; in the data active means inhibition mostly above about 28%, no sharp cut-off; inactive means mostly below about 43%
# HCV inhibitor – inhibitors of hepatitis C virus infection; Huh7.5.1 HCVcc-Cre infection, luciferase reporter, 44 h; Potency, µM (series often up to 41.8 µM), usual class: inhibitors; 340,000 compounds, 3.4% hits; AID 651820; active means well fitted inhibition curve with a large enough effect; inconclusive means small, poorly fitted or top-dose-only effect, or another doubt; inactive means no such curve, though single readings can be large or run the other way
#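 Compounds are dispensed onto cells plated 4 h earlier at 1,000 per well, with HCVcc-Cre virus (about 0.5 moi) added next. Following 44 h of culture, luminescent signal is measured for 15 sec after 15 min with substrate at room temperature.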
# Marburg entry inh – Marburg virus entry inhibition. AID 540276. 300,000 compounds, 1.8% hits. Marburg virus pseudotyped entry inhibition, cell reporter. Potency, µM (titrated, usually from 37.8 µM), most hits filed as inhibitors; calls by dose curve; tested in HEK293 cells
# LASV entry inh – blocks Lassa virus binding to or entry into cells; 300,000 compounds, 1.2% hits; Potency, µM (top dose mostly 37.9 µM), most hits filed as inhibitors; Lassa virus pseudotype entry inhibition, cell reporter; calls by dose curve; tested in HEK293 cells; further: nearly all actives have a fitted effect of over 50% in size
# A number is an active result; . = inactive; ? = inconclusive; / = not tested or not shown; + = active, no number.
SMILES,Cycloheximide cs,FMDV inh,Shiga toxin inh,HCV inhibitor,Marburg entry inh,LASV entry inh
CN(Cc1ccco1)C(=O)C(Cc1ccccc1)NS(=O)(=O)c1ccc2c(c1)CCC(=O)N2 (configuration not stated),.,.,.,.,.,/
Cc1cc(OCC(=O)NC(C)(C)C)ccc1Cl,51,.,22,.,?,?
O=C(C1CCCN1S(=O)(=O)c1ccc(Cl)cc1)N1CCOCC1 (configuration not stated),.,.,.,.,.,.
COc1ccc(C(CC(=O)c2ccc(C)cc2)C(C#N)C#N)cc1OC (configuration not stated),29,.,66,?,?,?
C=CCNC(=O)/C=C/c1cccs1,.,.,.,.,.,?
CC(C)OC(=O)c1c(NC(=O)CCn2nnc3ccccc32)sc2c1CCCC2,.,.,.,?,.,.
O=C(CSc1nc2nn(-c3ccccc3)c(=O)c-2c2n1CCCCC2)NCCCc1ccccc1,.,.,.,?,.,.
COc1ccc(NC(=O)n2ncc3c(C)cccc32)cc1OC,36,.,63,.,/,/
COc1ccc(Nc2ncc(C(=O)Nc3cccc(Cl)c3)c3ccccc23)cc1,/,.,/,/,.,.
O=C(Nc1ccc2c(c1)OCCO2)NC1(C(F)(F)F)Oc2ccccc2O1,92.2,.,88.7,.,/,/
CCCCNS(=O)(=O)c1ccc2nc(SCC(=O)Nc3sccc3C#N)[nH]c2c1,.,.,.,.,?,.
O=C(/C=C/c1ccc(Cl)c(Cl)c1)N1CCc2ccccc21,24.1,.,+,.,?,.
Cc1ccc(NC(=O)Nc2cccs2)c(Cl)c1,56.8,.,107.2,?,?,?
Cc1cc(C)nc(SCc2cc(=O)c(OC(=O)c3cccc([N+](=O)[O-])c3)co2)n1,.,.,.,.,.,.
COc1cccc(-c2nc(-c3ccccn3)no2)c1,.,20µM,.,?,2.31µM,1.46µM
COc1ccc(C2C(Oc3ccccc3)C(=O)N2c2cc(C)ccc2C)cc1OC (configuration not stated),.,.,.,.,?,?
CC(C)(C)c1cc(C(=O)NCc2cc(F)cc3c2OCOC3)n(Cc2ccccc2)n1,53,.,83,?,?,?
CC(=O)Nc1ccc2nc(-c3cccn3C)[nH]c2c1,17,.,/,.,.,.
Cc1ccc(OCCSc2nc3ccccc3n2CCC(=O)O)cc1C,/,.,/,/,/,.
O=C(C1=C(O)C(=O)N(Cc2cccnc2)C1c1cccc(Oc2ccccc2)c1)c1ccco1 (configuration not stated),/,.,/,.,/,/
O=C(NCC(=O)N(c1cccnc1)C(C(=O)NCc1ccco1)c1ccccc1)c1ccco1 (configuration not stated),.,.,.,.,.,?
CC(C)CC(=O)c1c[nH]c(C(=O)NCCc2ccccn2)c1,28,.,.,.,.,.
Fc1ccc(N2CCN(c3ncnc4c3nc3n4CCCCC3)CC2)cc1,/,25.1µM,/,/,/,.
Cc1ccc(S(=O)(=O)N(C)C)cc1NC(=O)C(C)N(C)CCOc1ccc(Cl)cc1 (configuration not stated),.,?,.,10µM,?,?
Cc1ccc(NC(=O)c2cnccn2)c(OC(F)F)c1,.,.,.,13µM,.,.
SMILES,Cycloheximide cs,FMDV inh,Shiga toxin inh,HCV inhibitor,Marburg entry inh,LASV entry inh
COc1cc(C2CC(=O)Nc3cc(C)c(C)cc32)cc(OC)c1OC (configuration not stated),.,.,.,?,.,?
CCOc1ccc(NC(=O)CN(C)C(=O)c2ccc(COc3ccccc3)o2)cc1OCC,/,.,/,?,.,.
COC(=O)c1cc(NC(=O)c2ccc(-c3ccc(Cl)cc3Cl)o2)cc(C(=O)OC)c1,/,.,/,/,/,.
Cc1cc(-c2ccccc2)n2nc(-c3ccc(Cl)cc3)cc2n1,/,.,/,/,/,.
CCc1ccc(CNC(=O)CCC(=O)n2ncc3cc(C)ccc32)cc1,.,.,.,.,/,/
Cc1ccc(C(=O)NCC(c2ccco2)N2CCCCC2)s1 (configuration not stated),/,.,/,.,/,/
COc1ccc(NC(=O)CC2C(=O)N(c3ccc(F)cc3)C(=S)N2NC(=O)c2ccc(Cl)cc2)cc1 (configuration not stated),.,.,.,.,.,.
COCCCNc1ncnc2ccc(C)cc12,15,.,39,?,.,.
N[C@H](Cc1ccc(O)c(O)c1)C(=O)O,/,/,/,/,16µM,/
CC(C)n1c(SCC(=O)N2c3ccccc3Sc3ccccc32)nc2c1c(=O)n(C)c(=O)n2C,.,/,.,11µM,9.2µM,?
Cc1cc(C(=O)N/N=C/c2cn(C)nc2C)c2ccccc2n1,.,.,.,.,/,/
Cc1ccc(C(=O)Nc2nc3ccc(S(C)(=O)=O)cc3s2)cc1C,.,.,.,?,?,?
COc1ccccc1C(=O)Nc1ccc(NC(=O)C2CCCCC2)nc1,.,.,.,.,.,.
Cc1cc(C)c2cc(CN(CCCN(C)C)C(=S)NCc3ccccc3)c(=O)[nH]c2c1,.,.,.,10µM,?,?
COc1ccc(-c2cn3c(C)c(C(=O)N4CCN(c5ccccc5)CC4)sc3n2)cc1,/,.,/,.,/,/
CN(C)CCCn1c(SCC(=O)N2c3ccccc3Sc3ccccc32)nc2ccccc2c1=O,.,?,.,13µM,?,?
CN(Cc1cccc(-c2cccnc2)c1)C(=O)Oc1ccc([N+](=O)[O-])cc1,/,35.5µM,/,/,/,/
C=CCn1c(C)cc(C2=NNC(=NC(C)(C)C)SC2)c1C,.,?,.,?,?,?
O=C(NCCc1c[nH]c2ccccc12)C(F)(F)C(F)F,.,.,.,.,.,?
COc1ccccc1CCc1nnc(CCC(=O)N(C)Cc2cccc3cnccc23)o1,45,.,86,?,.,.
CCOC(=O)C1(CCOc2ccccc2)CCN(Cc2cccn2-c2ncccn2)CC1,.,.,.,.,8.91µM,?
COCCn1c(-c2ccccc2)c(C)n2c3c(=O)n(C)c(=O)n(C)c3nc12,/,3.16µM,/,/,?,.
COc1ccc(CCNC(=O)c2c(C)nn(CC(C)C)c2Cl)cc1,.,.,.,.,.,2.24µM
CN1CCN(C(=O)c2ccccc2-c2nc(-c3ccccc3)no2)CC1,22,.,.,.,.,.
O=C(NCC1CCCO1)C(c1ccncc1)N(Cc1cccs1)C(=O)CN1C(=O)c2ccccc2S1(=O)=O (configuration not stated),11,.,.,.,.,.
SMILES,Cycloheximide cs,FMDV inh,Shiga toxin inh,HCV inhibitor,Marburg entry inh,LASV entry inh
CCN(CC)S(=O)(=O)c1csc(C(=O)NC2CCCCC2)c1,.,.,.,.,?,?
O=C(NCCc1c[nH]c2ccccc12)C(=O)NCC(c1cccnc1)N1CCN(c2ccccc2)CC1 (configuration not stated),.,?,.,10µM,.,?
COc1ccc(C2c3[nH]c4ccccc4c3C[C@H]3C(=O)N(C4CCN(Cc5ccccc5)CC4)CC(=O)N23)c(OC)c1 (some centres not stated),.,.,.,?,/,/
CCN(CC)CCCn1c(SCC(=O)NCC2CCCO2)nc2ccccc2c1=O (configuration not stated),/,.,/,.,.,.
CCCCNC(=O)CNC(=O)c1nn(-c2ccc(OC)c(OC)c2)c(=O)c2ccccc12,/,.,/,/,/,/
Cc1ccc(CN2CCN(Cc3cccc(-n4cccn4)c3)CC2CCO)cc1 (configuration not stated),.,.,.,.,?,.
Cc1o[nH]c(=O)c1C[C@@H](N)C(=O)O,.,.,.,/,/,/
